Experimental findings from PubChem BioAssay (NCI) are described below.

Molecules are shown by their SMILES. Compounds without any hit were thinned out: in the full panel of roughly 83,000, 20% have a hit.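 In brief: 96-well plates, 48 h treatment, single concentration, percent growth endpoint.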 Activity calls are given as the source filed them. How the source made its calls: active means growth percent below 10; inactive means the rest.

This assay concerns A549/ATCC NSCLC. As to the kind of experiment: NCI-60 one-dose screen, 48 h (100 = growth as untreated, 0 = no growth, -100 = all killed). The settings on record: 10 µM unless noted.
`O=C1COCCN1c1ccc(NCc2cn(C(=O)c3ccc(Cl)cc3)c3ccccc23)cc1`: the growth was 46.9% (inactive).

Regarding `COc1ccc(-c2cnc3ccccc3n2)cc1`, the growth is 94.6% (inactive).

Turning to `CCOC(=O)C1=C(N)Oc2c(sc3c(C)cccc23)C1c1ccc(OC)cc1` (stereo not drawn), the growth was 42.7% (inactive).

For the compound `FC(F)(F)c1cc(Nc2ccc3c(OCCCN4CCOCC4)cccc3n2)ccc1Cl`, the growth is 30.5% (inactive).

Regarding `COc1cc(C(=O)c2cc(C)c3[nH]c4ccc(O)cc4c3c2C)cc(OC)c1OC`, the growth was 22.7% (inactive).

Consider `Cc1ccc(C(=O)N/N=C/c2cccc(Oc3ccccc3)c2)cn1`, for which the growth is 54.1% (inactive).

As to `CC(=O)CC(c1cccs1)c1c(-c2ccccc2)[nH]c2ccccc12` (stereo not drawn), the growth is 91.3% (inactive).

Regarding `NC(=O)C1(Nc2ccc(Br)cc2)CCCC1`, the growth was 103% (inactive).

As for `COc1ccc(-c2c(C(=O)NS(C)(=O)=O)n(Cc3cccc(C(F)(F)F)c3)c3ccccc23)cc1`, the growth was 88.8% (inactive).

Take `O=C1NC(=O)C(c2ccccc2)(c2ccccc2)N1Cc1cn(-c2c3ccccc3nc3ccccc23)nn1`: the growth was 78.2% (inactive).

In the case of `CCCCn1c(-c2ccc(C(=O)O/N=C(\N)c3ccc(OC)cc3)cc2)nc(-c2ccccc2)c1-c1ccccc1`, the growth was -31.7% (active).

On to `COc1cc(Nc2nc(NCCN)nc3cc[nH]c(=O)c23)cc(OC)c1`, for which the growth was 90.5% (inactive).

Consider `COc1ccc(-c2[nH]c3ccc(OC)cc3c2/C=C(\C#N)S(=O)(=O)c2ccccc2)cc1`, for which the growth is 23.5% (inactive).

With `COc1ccc(C2=Nn3c(nnc3-c3cc(Cl)cc(Cl)c3Cl)SC2)cc1`, the growth is 21.9% (inactive).

Consider `COc1ccc(C(=S)N2CCN(c3cccc(C)c3)CC2)cc1OC`, for which the growth is 59.4% (inactive).

In the case of `COc1cc(CCCO)c(OC)c(OC)c1OC`, the growth is 102% (inactive).

With `O=C(Nc1nc2ccc(F)cc2s1)c1cccnc1Nc1ccc(Cl)cc1Cl`, the growth is 17% (inactive).

Turning to `Cc1cccc2c3c(sc12)C(c1ccc(F)cc1)C(C#N)=C(N)O3` (stereo not drawn), the growth is 22.1% (inactive).

For `BrCCCc1n(Cc2ccc3ccccc3c2)c2ccccc2[n+]1Cc1ccc2ccccc2c1`, the growth is -54.1% (active).

As to `CCOC(=O)Cn1c(C)c(/C=N/NC(=O)c2cc3c(ccc4ccccc43)o2)c2ccccc21`, the growth is 21.8% (inactive).

`CCOC(=O)c1sc2ncc(-c3ccc(OC)cc3)n2c1C`: the growth is 104% (inactive).

Take `O=c1c2cccc(F)c2sc2c(NCCCNCCO)nc3ccccc3c12`: the growth was 26.9% (inactive).

On to `CNCCCNc1nc2ccccc2c2c(=O)c3cc(F)ccc3sc12`, for which the growth is 37.9% (inactive).

On to `CC(=O)OC[C@H]1OC(Sc2sc(C(=O)c3ccc(Cl)cc3)c(N)c2-c2nc3ccccc3s2)[C@H](OC(C)=O)[C@@H](OC(C)=O)[C@@H]1OC(C)=O` (stereo partly drawn), for which the growth is 86.4% (inactive).

Turning to `OC(c1ccccc1)C(NC(Cc1ccccc1)c1ccccc1)c1ccccc1` (stereo not drawn), the growth was 73.3% (inactive).

`CCOC(=O)c1cn2ncnc(Oc3ccc(NC(=O)NCCN(C)C)c(Cl)c3)c2c1C`: the growth was 92.4% (inactive).

Regarding `Cc1nc2ccccc2c(/C=C/c2ccccc2)c1C(=O)/C=C/c1ccc(C(F)(F)F)cc1`, the growth is 75.3% (inactive).

`Cc1[nH]c(C(=O)Nc2ccc(C(=O)NCCN)cc2OC(C)C)c(Cl)c1Cl`: the growth is 47.3% (inactive).

On to `CN1CCN(c2ccc(-c3cnc4c(-c5csc6ccccc56)cnn4c3)cc2)CC1`, for which the growth was -76.9% (active).

For the compound `c1ccc(-c2nc3sc(-c4ccccc4)cn3n2)cc1`, the growth was 89.6% (inactive).

Turning to `COc1c(B(O)O)cc(F)cc1-c1nc2ccc3[nH]ncc3c2c2c1CCCC2`, the growth is 15% (inactive).

In the case of `CNCCCC12CCC(c3ccccc31)c1ccccc12`, the growth is 90.1% (inactive).

For the compound `C=C1C(=O)O[C@H]2[C@H]1CC/C(COC(=O)C(C)c1ccc(CC(C)C)cc1)=C\CC[C@@]1(C)O[C@@H]21` (stereo partly drawn), the growth is 75.1% (inactive).

In the case of `CC1=C(C)C(=O)C(Nc2cccc(C(=O)OC(C)(C)C)c2)=C(Br)C1=O`, the growth was 95.6% (inactive).

Take `COc1ccc(C2CC(c3ccc(Nc4ccnc5cc(Cl)ccc45)cc3)=NN2C=O)cc1` (stereo not drawn): the growth is 64.3% (inactive).

`Cc1nc(NC(=O)COc2ccc(/C=C3\Cc4ccc(Cl)cc4C3=O)cc2)sc1C`: the growth is 105% (inactive).

For the compound `Cc1ccc2c(-c3cc(-c4ccccc4)nc(N)c3C#N)cc(=O)oc2c1`, the growth is 92% (inactive).

In the case of `CN(C)c1ccc(/C=N\Nc2cc(=O)[nH]c3ccc(Cl)cc23)cc1`, the growth was 96.6% (inactive).
